Records with an inconclusive call do not appear. Activity calls are given as the source filed them. Unless noted, the call rests on the fitted dose curve; in most records, active means well fitted curve in the direction sought with a large enough effect; inconclusive means small, poorly fitted or top-dose-only effect, or another doubt; inactive means no such curve, though single readings can be large; an effect the other way counts as inactive or inconclusive.
Tests used:
[1] = qHTS assay for measurement of the activity of small molecule inhibitors on Zika virus induced Caspase-3 activity in human iPSC derived neural progenitor cells (hNPCs) (AID 1224857); conditions: hNPCs ZIKV-induced caspase-3/7, Caspase-Glo luminescence, 6 h; series mostly up to 45.7 µM; further: nearly all actives have a fitted effect of over 65% in size
Outline: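 After overnight (16–20 h) culture at 350 cells/well, hNPCs get compound, then ZIKV 2 FFU/cell one hour later. Six hours on, Caspase-Glo 3/7 is added and luminescence measured.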

[2] = qHTS assay for measurement of the activity of small molecule inhibitors on Zika virus induced Caspase-3 activity in human astrocytoma cells (AID 1224859); conditions: SNB-19 ZIKV-induced caspase-3/7, luminescence, 6 h; series mostly up to 45.7 µM
Outline: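 Inhibition of Zika-induced caspase-3/7 activity: SNB-19 cells, 1 h compound pretreatment, ZIKV 2 FFU/cell for 6 h at 37 C, Caspase-Glo luminescence read-out.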

[3] = qHTS of pediatric cancer cell lines to identify multiple opportunities for drug repurposing: Primary screen for DAOY cells (AID 1347090); conditions: DAOY medulloblastoma viability, CellTiter-Glo luminescence, 48 h; series mostly up to 46 µM; further: nearly all actives have a fitted effect of over 55% in size
Outline: (§1)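 Viability measured as metabolically active cells via CellTiter-Glo luminescence following 48 hours of compound exposure, 11-point dilutions in confirmatory testing. 500-1,000 cells/well plated 5 hours before dosing; controls were DMSO and 2.3 µM bortezomib.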

[4] = qHTS of pediatric cancer cell lines to identify multiple opportunities for drug repurposing: Primary screen for SJ-GBM2 cells (AID 1347091); conditions: SJ-GBM2 viability, CellTiter-Glo luminescence, 48 h; series mostly up to 46 µM; further: potency means the concentration at half of the fitted maximal effect
Outline: as §1

[5] = qHTS of pediatric cancer cell lines to identify multiple opportunities for drug repurposing: Primary screen for A673 cells (AID 1347092); conditions: A673 Ewing sarcoma viability, CellTiter-Glo ATP luminescence, 48 h; series mostly up to 46 µM; further: nearly all actives have a fitted effect of over 45% in size; further: potency means the concentration at half of the fitted maximal effect
Outline: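 48 h compound exposure, A673, 500-1,000 cells/well, 37 degrees C/5% CO2. MIPE: 11-point, 0.78 nM-46 µM; NPC: 8-point, 0.59 nM-46 µM (final). Readout CellTiter-Glo luminescence after 15 min RT.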

[6] = qHTS of pediatric cancer cell lines to identify multiple opportunities for drug repurposing: Primary screen for TC32 cells (AID 1347089); conditions: TC32 Ewing sarcoma viability, CellTiter-Glo luminescence, 48 h; series mostly up to 45.8 µM; further: nearly all actives have a fitted effect of over 60% in size
Outline: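 In the primary qHTS, MIPE compounds were tested at 11 concentrations (0.78 nM to 46 µM) and NPC compounds at 8 (0.59 nM to 46 µM) on TC32 cells for 48 h. CellTiter-Glo luminescence gave viability.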

[7] = target: Atrial natriuretic peptide receptor 2 (Homo sapiens) (UniProt P20594); test: Natriuretic polypeptide receptor (hNpr2) antagonism - Pilot subtype selectivity assay (AID 1347050; calls by dose curve; further: potency means the concentration at half of the fitted maximal effect); conditions: NPR2-expressing cells, cGMP antagonist-mode read-out; series mostly up to 38.3 µM
Outline: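 HEK293 cells expressing hNpr2 and a GloSensor cGMP luciferase sensor, 1500/well, preloaded 2 h with 2% GloSensor reagent, compound 30 min, then 1 nM hNppC for 20 min. Antagonism from luminescence after versus baseline pre-read; LOPAC in 1:5 titrations.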

[8] = NS1 protein of Zika virus - qHTS assay to identify small molecule inhibitors in human HEK 293 cells (AID 1347053); conditions: HEK293 ZIKV MR766 infection, NS1 TR-FRET, 24 h; series mostly up to 46.1 µM; further: nearly all actives have a fitted effect of over 55% in size
Outline: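 HEK 293 cells pretreated with compound for 1 h, then infected with ZIKV MR766 (MOI 0.5) for 24 h at 37 C. NS1 detected by TR-FRET with two anti-NS1 antibodies; normalized to uninfected (0%) and infected (100%) wells.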

[9] = target: T1, Tyrosine-protein phosphatase non-receptor type substrate 1 (Homo sapiens) + Leukocyte surface antigen CD47 (Homo sapiens) (UniProt P78324+Q08722); test: CD47-SIRPalpha protein protein interaction - LANCE assay qHTS validation (AID 1347057; active means well fitted curve in the direction sought with a large enough effect in the signal ratio, with a control signal flat, not every such curve was filed as active; the % refers to the signal ratio); conditions: Recombinant CD47-His / biotin-SIRPalpha, TR-FRET ratio; series mostly up to 38.3 µM
Outline: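 First, His-tagged CD47 and Eu-labelled anti-His antibody met the compound for 30 min; next, site-specifically biotinylated SIRPalpha was added for 30 min; finally streptavidin-APC was added before reading the TR-FRET ratio.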

[10] = target: T1, Tyrosine-protein phosphatase non-receptor type substrate 1 (Homo sapiens) + Leukocyte surface antigen CD47 (Homo sapiens); test: CD47-SIRPalpha protein protein interaction - Alpha assay qHTS validation (AID 1347059); conditions: AlphaScreen CD47-His/biotin-SIRPalpha binding, LOPAC; series mostly up to 38.3 µM;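 further: bead proximity luminescence from CD47 binding SIRPalpha after compound preincubation with SIRPalpha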
Outline: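 Biotinylated Avi-tagged SIRPalpha (25 nM) preincubated 30 min with compound, then His-tagged CD47 (12.5 nM) added 30 min; AlphaScreen with Ni-NTA acceptor and streptavidin donor beads. PBS pH 7.4, 0.05% IGEPAL, room temperature; 7-point titrations.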

[11] = target: Parathyroid hormone/parathyroid hormone-related peptide receptor (Homo sapiens) (UniProt Q03431); test: qHTS for PTHR1 Agonists: Optimization Screen against the NCGC LOPAC library (AID 1347079); conditions: HEK293 GP2 PTHR1 GloSensor cAMP luminescence, 1 h; series mostly up to 57.1 µM;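 further: GloSensor cAMP luminescence in HEK-293 GP2 cells expressing human PTHR1 with IBMX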
Outline: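 Compounds were tested across a qHTS titration. PTHR1-expressing GP2 cells report cAMP rises via GloSensor luminescence after 1 hr compound exposure at 37C with IBMX present.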

[12] = P-glycoprotein substrates identified in KB-8-5-11 adenocarcinoma cell line, qHTS therapeutic library screen (AID 1346987); conditions: KB-8-5-11 (P-gp overexpressing) viability, CellTiter-Glo, 72 h; series mostly up to 44.5 µM; further: nearly all actives have a fitted effect of over 65% in size
Outline: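 P-gp-mediated resistance screen: KB-8-5-11 cells treated 72 h with compounds in dose-response. CellTiter-Glo viability.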

[13] = P-glycoprotein substrates identified in KB-3-1 adenocarcinoma cell line, qHTS therapeutic library screen (AID 1346986); conditions: KB-3-1 parental cells viability, CellTiter-Glo, 72 h; series mostly up to 44.5 µM; further: nearly all actives have a fitted effect of over 60% in size
Outline: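 Compounds were tested in dose-response against KB-3-1 and KB-8-5-11 cells at 37 degree C for 72 h, and viability was measured by luminescence. AC50 values came from curve fitting with class-based activity calls.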

[14] = Natriuretic polypeptide receptor (hNpr1) antagonism - Pilot counterscreen GloSensor control cell line (AID 1347045; calls by dose curve); conditions: HEK293 cGMP GloSensor cells, SNP-stimulated luminescence, 20 min; series mostly up to 38.3 µM
Outline: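 This counterscreen uses HEK293 cells expressing the GIP/pGS-40F cGMP biosensor. Compound-treated cells are challenged with 50 uM sodium nitroprusside, and the luciferase signal is compared before and after stimulation.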

Measured: Potency

Chain of Atrial natriuretic peptide receptor 2 (Homo sapiens) (P20594 whole entry, looked up): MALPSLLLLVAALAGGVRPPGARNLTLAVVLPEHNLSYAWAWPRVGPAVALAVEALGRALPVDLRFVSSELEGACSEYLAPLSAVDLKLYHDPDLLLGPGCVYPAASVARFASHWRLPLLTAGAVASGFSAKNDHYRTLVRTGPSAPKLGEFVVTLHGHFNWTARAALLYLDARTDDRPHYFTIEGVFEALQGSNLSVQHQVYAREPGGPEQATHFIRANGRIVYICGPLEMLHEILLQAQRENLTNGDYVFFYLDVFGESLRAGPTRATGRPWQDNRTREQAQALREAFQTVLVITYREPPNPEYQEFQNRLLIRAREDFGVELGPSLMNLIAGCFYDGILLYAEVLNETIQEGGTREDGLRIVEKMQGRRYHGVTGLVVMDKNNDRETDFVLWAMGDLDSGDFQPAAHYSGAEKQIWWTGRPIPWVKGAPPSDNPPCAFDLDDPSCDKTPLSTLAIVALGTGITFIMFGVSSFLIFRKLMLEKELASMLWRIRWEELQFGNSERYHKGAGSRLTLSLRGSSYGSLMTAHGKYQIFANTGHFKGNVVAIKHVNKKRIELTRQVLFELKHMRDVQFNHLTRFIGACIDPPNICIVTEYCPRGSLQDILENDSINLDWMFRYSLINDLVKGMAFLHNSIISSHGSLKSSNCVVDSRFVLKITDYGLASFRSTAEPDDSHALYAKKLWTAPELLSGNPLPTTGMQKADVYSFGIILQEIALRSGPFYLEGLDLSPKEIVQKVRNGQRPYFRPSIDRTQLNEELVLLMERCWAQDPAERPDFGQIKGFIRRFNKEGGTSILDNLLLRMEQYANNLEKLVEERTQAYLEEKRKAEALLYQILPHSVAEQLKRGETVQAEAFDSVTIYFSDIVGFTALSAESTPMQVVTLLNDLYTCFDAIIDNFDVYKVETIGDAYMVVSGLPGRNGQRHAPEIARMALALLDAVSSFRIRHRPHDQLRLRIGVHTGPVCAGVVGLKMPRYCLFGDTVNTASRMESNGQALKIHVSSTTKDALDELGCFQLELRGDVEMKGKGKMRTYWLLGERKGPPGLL
Chain of Parathyroid hormone/parathyroid hormone-related peptide receptor (Homo sapiens) (Q03431 whole entry, looked up): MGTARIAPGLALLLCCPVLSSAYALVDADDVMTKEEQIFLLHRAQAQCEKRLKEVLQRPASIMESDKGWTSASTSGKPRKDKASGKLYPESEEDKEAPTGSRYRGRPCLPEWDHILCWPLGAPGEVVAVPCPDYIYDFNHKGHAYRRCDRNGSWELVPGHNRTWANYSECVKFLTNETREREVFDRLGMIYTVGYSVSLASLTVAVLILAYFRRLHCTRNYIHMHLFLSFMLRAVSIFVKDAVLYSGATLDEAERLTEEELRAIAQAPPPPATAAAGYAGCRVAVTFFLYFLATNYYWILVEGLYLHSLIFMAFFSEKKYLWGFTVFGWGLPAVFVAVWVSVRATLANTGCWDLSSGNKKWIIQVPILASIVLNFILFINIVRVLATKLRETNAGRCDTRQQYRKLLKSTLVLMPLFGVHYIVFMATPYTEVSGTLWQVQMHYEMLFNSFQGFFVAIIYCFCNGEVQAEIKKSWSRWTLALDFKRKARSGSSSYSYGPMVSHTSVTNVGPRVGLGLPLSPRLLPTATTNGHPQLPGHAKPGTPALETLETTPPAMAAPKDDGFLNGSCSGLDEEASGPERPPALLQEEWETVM
T1 sequence (P78324 whole entry, looked up): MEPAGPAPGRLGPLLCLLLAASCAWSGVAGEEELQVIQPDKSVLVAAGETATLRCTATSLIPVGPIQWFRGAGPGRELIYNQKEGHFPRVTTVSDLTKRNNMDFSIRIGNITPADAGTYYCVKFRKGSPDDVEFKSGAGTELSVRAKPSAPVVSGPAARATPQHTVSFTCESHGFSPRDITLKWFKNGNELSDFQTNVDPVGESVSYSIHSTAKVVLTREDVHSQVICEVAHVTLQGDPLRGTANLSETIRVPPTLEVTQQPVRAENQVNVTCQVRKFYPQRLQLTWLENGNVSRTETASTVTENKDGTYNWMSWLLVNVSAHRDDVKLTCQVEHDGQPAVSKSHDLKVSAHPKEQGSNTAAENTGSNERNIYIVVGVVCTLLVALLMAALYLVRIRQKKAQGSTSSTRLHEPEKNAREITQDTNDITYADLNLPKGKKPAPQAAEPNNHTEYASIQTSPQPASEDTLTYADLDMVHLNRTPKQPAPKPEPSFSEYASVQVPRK
T1 sequence (Q08722 whole entry, looked up): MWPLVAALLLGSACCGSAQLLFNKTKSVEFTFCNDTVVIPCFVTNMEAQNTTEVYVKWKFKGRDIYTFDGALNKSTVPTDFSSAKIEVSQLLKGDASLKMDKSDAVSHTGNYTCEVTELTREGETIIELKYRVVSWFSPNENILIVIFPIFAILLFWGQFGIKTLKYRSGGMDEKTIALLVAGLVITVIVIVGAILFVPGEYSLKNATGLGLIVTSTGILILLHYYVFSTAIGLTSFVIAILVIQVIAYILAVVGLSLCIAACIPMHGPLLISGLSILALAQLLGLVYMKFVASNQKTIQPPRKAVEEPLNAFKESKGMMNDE

C#CC(C)(CC)OC(=O)c1ccccc1C(=O)O (centres undefined)
inactive: [1] | [2] | [3] | [4] | [5]

C=CCNc1nc(NCC=C)nc(N2CCN(C(c3ccc(F)cc3)c3ccc(F)cc3)CC2)n1
inactive: [1] | [2] | [6] | [4]

NS(=O)(=O)c1cc(C(=O)NN2C[C@H]3[C@H]4CCC(C4)[C@H]3C2)ccc1Cl
inactive: [1] | [2] | [3] | [4] | [5]

O=C1Nc2ccccc2C1(c1ccc(O)cc1)c1ccc(O)cc1
inactive: [1] | [2] | [6] | [3] | [4] | [5]

CC(=O)c1ccc(O)c(C(N)=O)c1
inactive: [1] | [2] | [6] | [3] | [4] | [5]

COc1cc(S(N)(=O)=O)cc(C(=O)O)c1OC
inactive: [1] | [2] | [6] | [3] | [5]

COC(=O)c1cc(Cl)ccc1NS(=O)(=O)C(F)(F)F
inactive: [1] | [2] | [6] | [3] | [4] | [5]

Fc1ccc(C(c2ccc(F)cc2)N2CCNCC2)cc1
inactive: [1] | [2] | [6] | [3] | [4] | [5]

CN1CC(=O)N2[C@H](c3ccc4c(c3)OCO4)c3[nH]c4ccccc4c3C[C@@H]2C1=O
inactive: [1] | [2] | [6] | [3] | [4] | [5]

Clc1ccc2c(c1)N=C(N1CCNCC1)c1ccccc1N2
inactive: [1] | [8] | [9] | [10] | [11]
active: [7] 14.7 µM

CC(C)OP(=O)(CP(=O)(OC(C)C)OC(C)C)OC(C)C
inactive: [1] | [3] | [5]

CCc1cc(S(=O)(=O)O)c2cc(C(C)C)cccc1-2
inactive: [1] | [12] | [8] | [3] | [4] | [5]

CCC1(c2cnc[nH]2)Cc2ccccc2C1
inactive: [1] | [8] | [6] | [3] | [4] | [5]

Cc1cc(=O)oc2cc(O[C@@H]3SC[C@@H](O)[C@H](O)[C@H]3O)ccc12
inactive: [1] | [8] | [6] | [3] | [5]

CC(C)(C)C(=O)OCOC(=O)C1N2C(=O)CC2S(=O)(=O)C1(C)C (centres undefined)
inactive: [2] | [12] | [8] | [6] | [3] | [4] | [5]

O=C(O)c1ccccc1Nc1cc(Cl)ccc1C(=O)O
inactive: [1] | [8] | [6] | [4] | [5]

Cc1c(N)cccc1C(F)(F)F
inactive: [1] | [6] | [3] | [4]

O=C1CC2(CCCC2)CC(=O)N1CCNCC1COc2ccccc2O1 (centres undefined)
inactive: [1] | [8] | [6] | [3] | [4] | [5]

COCCc1ccccn1
inactive: [1] | [8] | [6] | [3] | [4] | [5]

CCN(CC)CCN
inactive: [1] | [8] | [6] | [3] | [4] | [5]

Cc1ccc(C(=O)C(=O)O)cc1C
inactive: [1] | [8] | [6] | [3] | [4] | [5]

O=C(c1ccco1)N1CCNCC1
inactive: [1] | [8] | [6] | [4] | [5]

COCCOCC(OC)OC
inactive: [1] | [8] | [6] | [3] | [5]

OCCOCCN1CCN(C(c2ccccc2)c2ccc(Cl)cc2)CC1 (centres undefined)
inactive: [1] | [8] | [6] | [3] | [4] | [5]

CO/N=C(/C(=O)N[C@@H]1C(=O)N2C(C(=O)O)=C(Cn3nnc(C)n3)CS[C@H]12)c1csc(N)n1
inactive: [1] | [13] | [12] | [8] | [3] | [4] | [5]

CC(C)(C)c1nnc(NS(=O)(=O)c2ccccc2)s1
inactive: [1] | [12] | [8] | [6] | [4] | [5]

CC(C)NCCCC1(C(N)=O)c2ccccc2-c2ccccc21
inactive: [1] | [8] | [6] | [3] | [4] | [5]

COc1cc(C(=O)NC2CCCNC2)cc(OC)c1OC (centres undefined)
inactive: [1] | [12] | [6] | [3] | [4] | [5]

O=C1NC2CCCCN2C12CCN(CCCN1c3ccccc3CCc3ccc(Cl)cc31)CC2 (centres undefined)
inactive: [1] | [6]
active: [4] 23.7 µM

O=C1NC(=O)/C(=C/c2ccc3c(c2)OC(F)(F)O3)S1
inactive: [1] | [7] | [8] | [9] | [10] | [11]

NCC(=O)O
inactive: [1] | [12] | [8] | [6] | [3] | [5]

O=C1OC2(c3ccccc31)c1cc(I)c(O)c(I)c1Oc1c2cc(I)c(O)c1I
inactive: [1] | [6] | [3] | [5]

CC(C)(C)c1ccc(C(=O)CCCCl)cc1
inactive: [1] | [8] | [6] | [3] | [5]

CCC(=O)O[C@H]1[C@H](O[C@@H]2[C@@H](C)[C@H](O[C@H]3C[C@@](C)(OC)[C@@H](O)[C@H](C)O3)[C@@H](C)C(=O)O[C@H](CC)[C@@](C)(O)[C@H](O)[C@@H](C)C(=O)[C@H](C)C[C@@]2(C)O)O[C@H](C)C[C@@H]1N(C)C
inactive: [1] | [6] | [3] | [4] | [5]

CCC(C(=O)OCCN1CCOC(c2ccccc2)C1C)c1ccccc1 (centres undefined)
inactive: [1] | [8] | [6] | [3] | [5]

O=C(O)c1[nH]n(-c2ccc(S(=O)(=O)O)cc2)c(=O)c1N=Nc1ccc(S(=O)(=O)O)cc1
inactive: [1] | [8] | [6] | [3] | [4] | [5]

CCCCCCCCCCCCCCCCCCNC(=O)OC1CCN(C(=O)OC[C@H](COC(=O)N(Cc2cccc[n+]2CC)C(=O)c2ccccc2OC)OC)CC1
inactive: [1] | [2]
active: [5] 8.41 µM

CN(C)c1cc2c(Nc3ccc4c(cnn4Cc4ccccc4)c3)ncnc2cn1
inactive: [1] | [13] | [14] | [7] | [8] | [10] | [11]

CCCC(=O)O[C@]1(C(=O)CCl)[C@@H](C)C[C@H]2[C@@H]3CCC4=CC(=O)C=C[C@]4(C)[C@@]3(F)C(=O)C[C@@]21C
inactive: [1] | [6]

Cc1ccc2c(Cl)cc(Cl)c(O)c2n1
inactive: [1] | [8] | [6] | [3] | [4] | [5]
